Assay outcomes from PubChem.
Compounds with a hit are over-represented: about 19% of the library has one in this group of screens.
DT40 TDP1 CPT: growth inhibition of DT40 Tdp1-/-;hTDP1 cells with camptothecin (screen for TDP1 inhibitors). chicken DT40 Tdp1-/-;hTDP1 cells + 20 nM CPT, ATP luminescence, 48 h. Potency, µM (series often up to 46.2 µM), usual class: inhibitors. actives 12% (n = 420,000). AID 686979; further: nearly all actives have a fitted effect of over 55% in size
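Chicken DT40 Tdp1-/- cells complemented with human TDP1, 400 cells/well, exposed to compounds plus 20 nM camptothecin for at least 48 h at 37 C; viability read as ATP content by CellTiter-Glo luminescence.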
HT1080 IDH1KD tx: kills HT-1080 cells with IDH1 knockdown; HT-1080 IDH1 knockdown viability, ATP luminescence, 48 h; Potency, µM (series often up to 46.1 µM), hits mostly cytotoxic; actives 2% (n = 360,000)
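IDH1KD HT-1080 cells, 750/well, RPMI + 5% FBS; compound pinned after 2 h settling; 48 h, 37 °C; CellTiter-Glo luminescence; % activity normalised to DMSO and no-cell wells; curves fitted, classed by r2 and efficacy.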
DT40 TDP1 no CPT: qHTS for Inhibitors of human tyrosyl-DNA phosphodiesterase 1 (TDP1): qHTS in cells in absence of CPT | DT40 Tdp1-/- hTDP1 cells, no CPT, ATP luminescence, 48 h | actives 15% (n = 420,000) | AID 686978, 2013 | Potency, µM (top dose mostly 46.2 µM), actives largely listed as inhibitors; further: nearly all actives have a fitted effect of over 55% in size
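Seeded 400 DT40-hTDP1 cells/well (vehicle DMSO, no 20 nM CPT); pinned compounds; ≥48 hr at 37 °C; CellTiter-Glo luminescence as viability measure.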
IL-1B inflam inh: blocks inflammasome-driven IL-1 beta release | THP-1 LPS/ATP IL-1B secretion, AlphaLISA, 16 h; hits give low values | activity change, % at 57.5 µM | actives 4.7% (n = 360,000) | AID 743279; in the data active means activity change below about -50%; inconclusive means mostly about -30% to -49%
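Secreted IL-1B measured by AlphaLISA bead assay after 16 h compound exposure of THP-1 cells; compounds (final up to 57.5 uM) added 1 h before LPS (250 ng/mL) and ATP (1.25 mM) stimulation; lower signal means less secretion.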
HT1080NT lethal: kills 2HG-producing HT-1080-NT fibrosarcoma cells; HT-1080-NT fibrosarcoma viability, CellTiter-Glo ATP luminescence, 48 h; Potency, µM (doses to about 46.1 µM), most hits filed as cytotoxic; actives 1.6% (n = 360,000); AID 686970;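 further: NT is the 2HG producing partner of a matched IDH1 knockdown line; nearly all actives have a fitted effect of over 55% in size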
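Toxicity toward the 2HG-producing NT line was scored as %Activity, normalised to DMSO and no-cell wells, from CellTiter-Glo luminescence after 48 hours' treatment.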
Numbers stand for hits; i = inactive; ? = inconclusive; nt = no result shown. Unless noted, the call rests on the fitted dose curve; in most records, active means well fitted curve in the direction sought with a large enough effect; inconclusive means small, poorly fitted or top-dose-only effect, or another doubt; inactive means no such curve, though single readings can be large; an effect the other way counts as inactive or inconclusive.

SMILES	DT40 TDP1 CPT	HT1080 IDH1KD tx	DT40 TDP1 no CPT	IL-1B inflam inh	HT1080NT lethal
CC(=O)NC1=NN(C(C)=O)C(C)(c2cccnc2)S1 (stereo not drawn)	i	?	i	i	i
CCOC(=O)CC1=CCc2c1ccc(OC)c2OC	i	?	i	i	i
CCC(c1nnnn1CCOC)N1CCN(C(=O)c2ccco2)CC1 (stereo not drawn)	i	i	i	i	i
O=C1CCc2cc(Br)ccc2O1	i	i	?	i	i
Cc1ccc(C(=O)c2sc(Nc3ccccc3)c(C#N)c2N)cc1	?	i	?	i	i
COc1ccc(-c2nc(SCC(=O)N3CCN(c4ccc(F)cc4)CC3)n[nH]2)cc1	i	nt	i	nt	nt
CCOC(=O)c1ccccc1NC(=O)CSc1cc(C)[nH]c(=O)n1	i	nt	i	nt	nt
FC(F)(F)c1nc(SCc2ccccc2)n[nH]1	i	i	?	i	i
C[C@@H](C(=O)Nc1ccc2ccccc2c1)[C@H]1C[C@]1(C)[C@H](NC(=O)c1cnccn1)c1ccccc1	?	i	?	-52.0	i
CSc1nc(=NC(C)=O)ss1	?	i	35µM	i	i
Cc1noc2ncnc(Oc3ccc4ccccc4c3)c12	i	i	i	?	i
O=C(CCC1N=C2c3ccccc3N=C(SCc3ccccc3Cl)N2C1=O)NCc1cccs1 (stereo not drawn)	?	nt	21µM	nt	nt
CCCC(NCC(=O)Nc1cc(S(=O)(=O)N2CCOCC2)ccc1OC)c1ccccc1 (stereo not drawn)	16.4µM	i	14.6µM	?	i
CCn1cc(C(=O)NCc2ccc(Cl)cc2)c(=O)c2cc(S(=O)(=O)N(C)C)ccc21	?	i	20.6µM	-68.6	i
CC1CCCN(Cc2c(O)ccc3c2O/C(=C\c2ccco2)C3=O)C1 (stereo not drawn)	15µM	i	26µM	i	i
CCOC(=O)c1cc2cc(OCc3ccccc3)ccc2nc1C	i	i	i	i	i
O=c1c2ccccc2[nH]c(=S)n1CCCN1CCN(c2ccccc2F)CC1	2.9µM	i	?	i	i
COc1ccc(C(O)c2ncc(-c3ccccc3)[nH]2)c(OC)c1 (stereo not drawn)	i	i	i	i	i
CCOC(=O)C1CCCN(CC(=O)Nc2c(C(=O)OC)[nH]c3ccc(Cl)cc23)C1 (stereo not drawn)	?	i	?	i	i
COc1ccccc1CNc1ncnc2ccc(-c3ccc(N(C)C)cc3)cc12	16.4µM	nt	13µM	nt	nt
Cc1nc2cc(NCc3ccccc3O)ccc2n1Cc1ccccc1	?	i	?	-54.5	i
CCN1C(=O)[C@H]2[C@H]3CN=C(SCc4ccc(Cl)cc4)N3[C@@](Cc3ccccc3)(C(=O)OC)[C@H]2C1=O	?	?	11.6µM	i	?
COc1ccc(-c2cc(C(F)(F)F)nc(NCc3ccccc3)n2)cc1OC	?	nt	21µM	nt	nt
CCNc1nc(SC(C)C(=O)Nc2ccccc2)nc(N2CCOCC2)n1 (stereo not drawn)	?	i	?	i	i
COc1ccc(OC)c(NC(=O)C(CC(=O)O)NCc2ccco2)c1 (stereo not drawn)	i	i	i	i	i
SMILES	DT40 TDP1 CPT	HT1080 IDH1KD tx	DT40 TDP1 no CPT	IL-1B inflam inh	HT1080NT lethal
O=C(O)c1ccc(N/N=C/c2ccc(-c3ccccc3)cc2)cc1	i	10.3µM	i	i	16.4µM
Cc1cc(Nc2ccc(O)cc2)n2c(nc3ccccc32)c1C#N	i	i	i	i	i
CN(Cc1cccnc1)Cc1cn(C)nc1-c1ccc(Oc2ccccc2)cc1	?	i	18.4µM	i	i
CCCc1cc(=O)oc2c(CN3CCN(C)CC3)c(O)ccc12	i	i	i	i	i
Cc1ccc(N2C(=O)CC(Sc3cccs3)C2=O)cc1 (stereo not drawn)	16.4µM	i	5.8µM	i	i
CN(Cc1ccco1)c1ncnc2ccc(-c3cccc(C#N)c3)cc12	23.1µM	nt	23.1µM	nt	nt
COC1=CC(=NCl)C=CC1=NCl	20.6µM	i	16.4µM	i	i
